Reference: the supplement of paper PMC10811239

Each molecule was assayed on LEGO organoid PTN (PTEN-/-; TP53-/-; NF1-/-) (assay: bioluminescence (viable cell) signal fold change after vs before treatment, normalised to DMSO (ratio); higher = more tumour cell growth / less inhibition). Details: 10 µM; treatment time 6 days.
Description: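 Luc2-labelled iPSC-derived glioblastoma-like organoids (LEGOs, genotypes PT = PTEN-/-;TP53-/-, PTCC = plus CDKN2A/B-/-, PTN = plus NF1-/-) were treated with 10 uM drug for 6 days (applied every other day) at 37 C. Bioluminescence imaging was done before treatment and 2 days after the last dose. BLI signals were normalised to the DMSO control on the same day and then to the pre-treatment signal (N=3).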
`COC(=O)C1=C(C)NC(C)=C(C(=O)OCCN(C)Cc2ccccc2)C1c1cccc([N+](=O)[O-])c1.Cl` (stereo not drawn) [Nicardipine hydrochloride] showed a bioluminescence of 1.14.
With `Cl.OC[C@H]1NC[C@H](O)[C@@H](O)[C@H]1O` [Migalastat hydrochloride] the bioluminescence was 0.719.
In the case of `CC(C(=O)O)c1ccc(-c2ccccc2)c(F)c1` (stereo not drawn) [Flurbiprofen], the bioluminescence is reported as 1.47.
With `Nc1cccc2c1CN(C1CCC(=O)NC1=O)C2=O` (stereo not drawn) [Lenalidomide] the bioluminescence was 3.63.
In the case of `CN(C)CC(c1ccc(O)cc1)C1(O)CCCCC1.O=C(O)CCC(=O)O` (stereo not drawn) [Desvenlafaxine succinate hydrate], the bioluminescence is reported as 0.536.
Work on `CCCN(CCc1cccs1)[C@H]1CCc2c(O)cccc2C1` [Rotigotine] yielded a bioluminescence of 1.77.
Molecule `CCN(CC)C(=O)[C@]1(c2ccccc2)C[C@@H]1CN.Cl` [Milnacipran hydrochloride] has a bioluminescence of 2.39.
`CCCN(CCC)S(=O)(=O)c1ccc(C(=O)O)cc1` [Probenecid] showed a bioluminescence of 1.62.
With `CN(C)CCc1c[nH]c2ccc(CS(=O)(=O)N3CCCC3)cc12.O=C(O)CC(O)C(=O)O` [Almotriptan Malate] the bioluminescence was 0.959.
For `C[C@@H]1COCCN1c1cc(C2([S@](C)(=N)=O)CC2)nc(-c2ccnc3[nH]ccc23)n1` [Ceralasertib], the bioluminescence was 0.823.
Molecule `C[C@@](Cc1ccc(O)c(O)c1)(NN)C(=O)O.O` [Carbidopa Hydrate] has a bioluminescence of 1.55.
Molecule `COC(c1ccccc1)(c1ccccc1)[C@H](Oc1nc(C)cc(C)n1)C(=O)O` [Ambrisentan] has a bioluminescence of 1.08.
Work on `OC[C@H]1O[C@@H](n2cnc3c2NC=NC[C@H]3O)C[C@@H]1O` [Pentostatin] yielded a bioluminescence of 1.59.
`CC(=O)NCCCS(=O)(=O)[O-].CC(=O)NCCCS(=O)(=O)[O-].[Ca+2]` [Acamprosate calcium] was tested, and the bioluminescence was 1.11.
For `CNC(=O)c1cc(Oc2ccc(NC(=O)Nc3ccc(Cl)c(C(F)(F)F)c3)cc2)ccn1` [Sorafenib], the bioluminescence was 0.285.
`CC(C)CN(C[C@@H](O)[C@H](Cc1ccccc1)NC(=O)O[C@H]1CCOC1)S(=O)(=O)c1ccc(N)cc1` [Amprenavir] gave a bioluminescence of 0.695.
Work on `O=c1cc(O)c(Cl)c[nH]1` [Gimeracil] yielded a bioluminescence of 1.25.
`CNC(=O)c1cc(Oc2ccc(NC(=O)Nc3ccc(Cl)c(C(F)(F)F)c3)cc2)ccn1.Cc1ccc(S(=O)(=O)O)cc1` [Sorafenib tosylate] gave a bioluminescence of 0.504.
`Clc1ccc2c(c1)C(N1CCNCC1)=Nc1ccccc1O2` [Amoxapine] showed a bioluminescence of 0.981.
Molecule `Nc1cccc2c1C(=O)N(C1CCC(=O)NC1=O)C2=O` (stereo not drawn) [Pomalidomide] has a bioluminescence of 1.12.
`Nc1nc(NC2CC2)c2ncn([C@H]3C=C[C@@H](CO)C3)c2n1.Nc1nc(NC2CC2)c2ncn([C@H]3C=C[C@@H](CO)C3)c2n1.O=S(=O)(O)O` [Abacavir sulfate] gave a bioluminescence of 1.95.
For `CC(=O)Oc1ccccc1C(=O)O` [Aspirin], the bioluminescence was 0.737.
With `CO[C@H]1C(=O)[C@]2(C)[C@@H](OC)C[C@H]3OC[C@@]3(OC(C)=O)[C@H]2[C@H](OC(=O)c2ccccc2)[C@]2(O)C[C@H](OC(=O)[C@H](O)[C@@H](NC(=O)OC(C)(C)C)c3ccccc3)C(C)=C1C2(C)C` [Cabazitaxel] the bioluminescence was 0.429.
`CC(C)c1c(C(=O)Nc2ccccc2)c(-c2ccccc2)c(-c2ccc(F)cc2)n1CC[C@@H](O)C[C@@H](O)CC(=O)[O-].CC(C)c1c(C(=O)Nc2ccccc2)c(-c2ccccc2)c(-c2ccc(F)cc2)n1CC[C@@H](O)C[C@@H](O)CC(=O)[O-].[Ca+2]` [Atorvastatin Calcium] was tested, and the bioluminescence was 0.0875.
For `Nc1[nH]c(=O)ncc1F` [Fluorocytosine], the bioluminescence was 1.26.
Work on `O=C1CCc2ccc(OCCCCN3CCN(c4cccc(Cl)c4Cl)CC3)cc2N1` [Aripiprazole] yielded a bioluminescence of 0.284.
`COc1ccc(Cl)cc1C(=O)NCCc1ccc(S(=O)(=O)NC(=O)NC2CCCCC2)cc1` [Glyburide] showed a bioluminescence of 1.61.
In the case of `CO/N=C(\C(=O)N[C@@H]1C(=O)N2C(C(=O)[O-])=C(CSc3nc(=O)c([O-])nn3C)CS[C@H]12)c1csc(N)n1.CO/N=C(\C(=O)N[C@@H]1C(=O)N2C(C(=O)[O-])=C(CSc3nc(=O)c([O-])nn3C)CS[C@H]12)c1csc(N)n1.O.O.O.O.O.O.O.[Na+].[Na+].[Na+].[Na+]` [Ceftriaxone sodium], the bioluminescence is reported as 2.01.
With `CC(C)Cc1ccc(C(C)C(=O)O)cc1` (stereo not drawn) [Ibuprofen] the bioluminescence was 1.57.
For `Cc1cccc(C)c1OCC(=O)N[C@@H](Cc1ccccc1)[C@@H](O)C[C@H](Cc1ccccc1)NC(=O)[C@H](C(C)C)N1CCCNC1=O` [Lopinavir], the bioluminescence was 0.66.
With `C[C@@H]1CCN(C(=O)CC#N)C[C@@H]1N(C)c1ncnc2[nH]ccc12` [Tofacitinib] the bioluminescence was 1.19.
With `CN(C/C=C/c1ccccc1)Cc1cccc2ccccc12.Cl` [Naftifine hydrochloride] the bioluminescence was 0.535.
Work on `Nc1ncn([C@H]2C[C@H](O)[C@@H](CO)O2)c(=O)n1` [Decitabine] yielded a bioluminescence of 1.09.
With `C[C@H]1C[C@@H]2[C@H]([C@@H](O)C[C@@]3(C)[C@H]2CC[C@]3(O)C(=O)CO)[C@@]2(C)C=CC(=O)C=C12` [Methylprednisolone] the bioluminescence was 1.17.
For `NC(=O)N1c2ccccc2C=Cc2ccccc21` [Carbamazepine], the bioluminescence was 1.42.
`O=C(CCCCCCC(=O)Nc1ccccc1)NO` [Vorinostat] showed a bioluminescence of 0.384.
Molecule `COc1ccccc1OCC(O)COC(N)=O` (stereo not drawn) [Methocarbamol] has a bioluminescence of 2.82.
Molecule `CC(=O)[C@H]1CC[C@H]2[C@@H]3CCC4=CC(=O)CC[C@]4(C)[C@H]3CC[C@]12C` [Progesterone] has a bioluminescence of 1.12.
